# According to PubChem BioAssay AID2013 (Sanford-Burnham Center for Chemical Genomics, 2009):
# Among all 290,000 compounds or so, about 370 (0.13%) were called active. The sample holds actives, similar compounds and a random draw of the others, so the mix is not that of the screen. Entries with a potency or affinity are not part of this list. Values without a mark were called inactive.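 How the source made its calls: active means spots per cell inhibited over 60%, with over 100 cells counted and total cytoplasm intensity under 500,000; inconclusive means wells with under 100 cells, flagged as likely toxic; inactive means the rest.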
# Target: G-protein coupled receptor 55 (Homo sapiens) (UniProt Q9Y2T6)
# Sequence (Q9Y2T6 whole entry, looked up): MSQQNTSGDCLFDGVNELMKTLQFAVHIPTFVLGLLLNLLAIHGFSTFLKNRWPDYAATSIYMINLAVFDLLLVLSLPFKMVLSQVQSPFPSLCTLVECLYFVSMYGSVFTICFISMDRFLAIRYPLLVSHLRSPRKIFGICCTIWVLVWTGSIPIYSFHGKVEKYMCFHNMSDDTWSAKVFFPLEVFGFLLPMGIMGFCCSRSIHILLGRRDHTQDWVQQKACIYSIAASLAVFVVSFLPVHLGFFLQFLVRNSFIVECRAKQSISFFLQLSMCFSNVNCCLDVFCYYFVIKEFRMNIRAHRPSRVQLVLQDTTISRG
# Assay: GPR55 antagonists blocking LPI-driven arrestin recruitment, primary screen, imaging, U2OS, beta-arrestin-GFP, LPI agonist (AID 2013);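 further: U2OS cells stably carrying GPR55 and arrestin-GFP stimulated by 5 µM LPI near EC80; imaged beta-arrestin-GFP aggregate spots per cell after agonist stimulation; plate controls were LPI-stimulated DMSO wells for no effect and DMSO wells without LPI for full effect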
# Conditions: U2OS GPR55 beta-arrestin-GFP translocation imaging, LPI antagonism; at 10 µM; hits give high values
row,SMILES,inhibition
1,C=CCOc1ccc(/C=N/NC(=O)CN2CCOCC2)cc1OCC,-14.5%
2,COc1ccc(-n2ncc3c(=O)n(CC(=O)Nc4ccc5c(c4)OCCO5)cnc32)cc1,0.6%
3,COC(=O)c1c(C(C)=O)c(C)n(C)c1C,9.9%
4,CC(c1ccccc1C(O)(c1ccccc1)c1ccccc1)N(C)C (configuration not stated),6.4%
5,CC(=O)N(C1=C(O)c2ccccc2C(=O)C1=O)C1CCCCC1,-3.7%
6,CN(C1CCCCC1)S(=O)(=O)c1ccc(NC(=O)C2CCCCC2)cc1,0.9%
7,COc1ccccc1NC(=O)Nc1ccnn1C1CCCCC1,0.2%
8,O=C(CNC1CCCCC1)N1CCc2ccccc2C1,-1.3%
9,CC1(C)CC(=O)C2=C(C1)N(c1cccc(O)c1)C1=C(C2)C(=O)CC(C)(C)C1,28.2%
10,S=C1Cc2ccccc2N1,-4.5%
11,Cc1cc(=O)c(C(=O)O)nn1-c1ccccc1C(F)(F)F,-0.4%
12,CC(C)(C)c1ccc(C(=O)Nc2ccc(C(=O)N3CCOCC3)cc2)cc1,13%
13,CC(=O)Nc1ccc(NC(=O)c2ccc(C)c(S(=O)(=O)Nc3cccc(C)c3)c2)cc1,-3.1%
14,CCOC(=O)c1c(CSC(=N)N)n(-c2ccc(Br)cc2)c2cc(Br)c(OC(C)=O)cc12,89.3% (active)
15,CCN(C(=O)CSc1nc(-c2ccccc2)c(-c2ccccc2)[nH]1)C1CCS(=O)(=O)C1 (configuration not stated),15.5%
16,CC(=O)N(C(C)=O)c1nc(-c2ccccc2)cn1/N=C/c1ccccc1,7.8%
17,COc1cccc(-c2cc(=O)c3cc(NC(=O)c4ccc(Cl)cc4)ccc3[nH]2)c1,-2.5%
18,Cc1ccc(Cn2cc(SCC(=O)Nc3nccs3)c3ccccc32)cc1,2.5%
19,CCCNC(=O)c1nnsc1S(=O)(=O)c1ccc(Cl)cc1,31.8%
20,Cc1cc(C)n(CC(=O)O)c(=O)c1[N+](=O)[O-],1.7%
21,CCCCC1(CC(=O)OCC)C(=O)N(c2ccccc2)N(c2ccccc2)C1=O,17.5%
22,COc1ccc(NC(=O)CCNS(=O)(=O)c2ccc(C)c(C)c2)cc1OC,0.7%
23,COc1cccc2c1OCC(CN1CCN(Cc3ccccc3F)C(CCO)C1)=C2 (configuration not stated),8.5%
24,Cc1cc(F)ccc1NC(=O)C1CCN(S(=O)(=O)c2ccc3c(c2)CCCC(=O)N3)CC1,8.1%
25,O=C(O)/C=C/c1cccnc1,10.5%

row,SMILES,inhibition
1,Cc1ccc(Cn2c(SCC(=O)Nc3cccc(C)n3)nc3c2c(=O)n(C)c(=O)n3C)cc1,4.3%
2,CCOC(=O)c1c(NC(=O)c2ccnn2C)sc(C)c1C,1.1%
3,CCOC(=O)C(C)(C)N(Cc1cccc(C)c1)S(=O)(=O)c1ccc(Cl)c([N+](=O)[O-])c1,73.8% (active)
4,COc1ccc(CCN2C(=O)c3[nH]nc(-c4ccccc4O)c3C2c2ccccc2)cc1OC (configuration not stated),1.6%
5,O=C(O)c1cc(-c2ccc(/C=C3/SC(=S)N(Cc4ccccc4)C3=O)o2)ccc1Cl,61.2% (active)
6,CCOC(=O)c1nc(Nc2ccccc2)c2ccccc2n1,-3.5%
7,COc1ccc(/C=c2\s/c(=C(/C#N)C(=O)NCc3ccco3)n(-c3ccccc3)c2=O)cc1,2.8%
8,N#CCc1c(C#N)c(N)nc(Nc2ccccc2)c1C#N,1.4%
9,COc1ccc(NC(=O)C(Cl)=C(Cl)Cl)cn1,6.1%
10,CCOC(=O)CSc1nnc(Cn2nnc(-c3ccccc3)n2)n1CC,16%
11,COc1ccc(C(=O)N[C@H](C(=O)NCC2CCCCC2)C(C)C)cc1,6.5%
12,C=CCNC(=O)c1ccc([N+](=O)[O-])c(Cl)c1,-0.3%
13,O=C(O)c1cc(Nc2cc(Cl)c3nonc3c2[N+](=O)[O-])ccc1O,-3.1%
14,Cc1ccc(C(=O)NC2CCN(CC(=O)Nc3c(C)cc(C)cc3C)CC2)cc1,3.2%
15,O=[N+]([O-])c1ccc(S(=O)(=O)NCCN2CCOCC2)cc1,11.3%
16,COC(=O)C1=C(C)N(Cc2ccccc2)C(=O)/C1=C\c1ccco1,2.2%
17,CCc1ccc2c(c1)cc(CN(C(=S)Nc1ccccc1C)C1CC1)c1nnnn12,-0.7%
18,Cc1cc(=O)oc2cc(OCC(=O)N3CCN(c4ccccc4)CC3)c(Cl)cc12,6.4%
19,COc1ccc(-c2csc(-n3ncc(C(=O)O)c3C(F)(F)F)n2)cc1,0.6%
20,CCc1nc(NC(=O)Cc2csc(C)n2)sc1C(=O)OC,14.5%
21,C=CCn1c(SCC(=O)NC(=O)c2cccn2C)nc2ccccc2c1=O,4.4%
22,O=C(N/N=C/c1cccc([N+](=O)[O-])c1)c1cc(-c2ccc3c4c(cccc24)CC3)n[nH]1,-4.6%
23,O=C(CCc1ccccc1Cl)NC1CCCN(c2ccc(C(F)(F)F)cn2)C1 (configuration not stated),5%
24,CCCCn1c(NC(C)=O)c(C#N)c2nc3ccccc3nc21,17%
25,CC[C@H](C)[C@@H](NC(=O)O[C@@H]1C(=O)c2cc(Br)ccc2O[C@H]1c1ccc2c(c1)OCO2)C(=O)OC,-3.7%

row,SMILES,inhibition
1,CCS(=O)(=O)Nc1ccc(Cc2ccncc2)cc1,-1.6%
2,N#CCSc1ccsc1C(=O)Nc1ccc(F)cc1,2.6%
3,COc1ccccc1CN(CC(=O)NCc1ccc(F)cc1)C(=O)c1csnn1,4%
4,CCCCOc1ccccc1NC(=O)c1ccco1,13.2%
5,O=S(=O)(c1ccccc1F)N1CCC(c2nc3ccccc3[nH]2)CC1,-18.2%
6,COCCCn1c(=S)[nH]c2sc3c(c2c1=O)CCCS3,-0.4%
7,CCOC(=O)c1cc(C#N)c(SC)nc1-c1ccccc1,18%
8,Cc1cccc(C(=O)N(CCc2ccccc2)Cc2ccccc2)c1[N+](=O)[O-],14%
9,O=C(COC(=O)C1CC2C=CC1C2)Nc1cccc(S(=O)(=O)N2CCOCC2)c1 (configuration not stated),-10.4%
10,CC(=O)NC1=NC(=O)/C(=C/c2cc(C)n(-c3cccc(C(=O)O)c3)c2C)S1,-3.4%
11,CCC(=O)N1CCc2cc(Br)cc(S(=O)(=O)NCCN3CCCCC3C)c21 (configuration not stated),77.2% (active)
12,c1coc(CN(Cc2cccs2)Cc2nnnn2C2CCCCC2)c1,25.9%
13,CCCCNC(=O)CN1C(=O)C(CC)Oc2ccc(Cl)cc21 (configuration not stated),2.3%
14,CC(C)(C)c1ccc(CN(Cc2ccco2)Cc2nnnn2C2CCCC2)cc1,19.2%
15,O=C1NCCN(Cc2ccoc2)C1CC(=O)N(CCO)Cc1ccccc1 (configuration not stated),1.1%
16,COc1ccc(/C=C2\SC(=O)N(CC(=O)NC3C=CS(=O)(=O)C3)C2=O)cc1 (configuration not stated),14.8%
17,CCOC(=O)c1sc2nc(N3CCOCC3)c3c(c2c1N)CC(C)(C)N(C)C3,-4.1%
18,CN(C(=O)c1ccc(OC2CCN(Cc3ccccn3)CC2)cc1)C1CCCCC1,-18.7%
19,CCn1c(SCC(N)=O)nc2c(c1=O)C1(CCCC1)Cc1ccccc1-2,1.3%
20,Cc1nc2ccccc2c2c1C(=O)N(C(C)C)C2=O,-5.2%
21,COc1ccc(C2C(C#N)=C(N)Oc3c2c(-c2ccccc2)nn3-c2ccccc2)c(OC)c1OC (configuration not stated),79.5%
22,COC(CNC(=O)c1coc2nc3ccccc3nc12)OC,-2.8%
23,COc1ccc(/C=C/C(=O)NCc2ccccn2)cc1OC,-3%
24,COc1ccc(-c2noc(-c3ccccc3-c3ccccc3)n2)cc1,10.6%
25,Cc1ccc(-c2csc3ncnc(SCc4ccc(C(=O)O)cc4)c23)cc1,10%

row,SMILES,inhibition
1,CC(C)Sc1cc(N2CCCC2)nc(-c2ccccc2Cl)n1,7.8%
2,N=C1SCC(=O)N1c1ncc(Cc2ccccc2Cl)s1,38%
3,COc1ccc(-c2oc(/N=C/N3CCCC3)c(C#N)c2-c2ccc(OC)cc2)cc1,14.8%
4,COc1ccc(-c2csc(Nc3ccc(S(=O)(=O)Nc4cc(C)on4)cc3)n2)cc1,5.4%
5,N#C/C(=C\C=C\c1ccccc1[N+](=O)[O-])C(=O)NCc1ccccc1,11.1%
6,O=c1[nH]c(Cc2ccccc2)nc2scc(-c3ccccc3)c12,-0.4%
7,Cc1cccc(Nc2nc(NCc3ccco3)c3ccccc3n2)c1,-2.1%
8,CC(C)CC(=O)NNC(=O)c1ccc(Cl)cc1,4.3%
9,Cc1cc(NC(=O)NC2CCCN2S(=O)(=O)c2ccc(Cl)cc2)no1 (configuration not stated),8.3%
10,O=C1CC(SC(=Nc2ccccc2)Nc2ccccc2)C(=O)N1c1ccc(Cl)cc1 (configuration not stated),6.2%
11,COc1ccc(-c2csc3ncnc(Oc4cccc5ccc(C)nc45)c23)cc1,7.8%
12,COC(=O)c1cc2c(C)c(C)c3ccccn3c-2c1C(=O)OC,12.8%
13,Cc1ccc(C(=O)Nc2ccccc2N2CCCCC2)cc1,0.4%
14,Cc1ccc(N/N=C(\C#N)C(=N)N2CCCCCC2)cc1,-5%
15,O=C(N/N=C/c1ccc(O)cc1)c1cc(C23CC4CC(CC(C4)C2)C3)[nH]n1,-6.9%
16,COc1ccc2c(c1)NC(c1ccc(N(C)C)cc1)c1cccn1-2 (configuration not stated),67% (active)
17,CC(C)CNC(=S)N1CCC(c2nc(-c3ccc(F)cc3)no2)CC1,6.8%
18,Cc1ccc2nc3c(cc(C(=O)NCc4ccco4)c(=N)n3Cc3ccco3)c(=O)n2c1,23.2%
19,CC(=O)N1c2ccccc2CCc2ccc(N)cc21,8%
20,N=c1c2c(ncn1CCN1CCOCC1)Oc1cc(O)ccc1C2c1ccccc1 (configuration not stated),16.4%
21,CC(=O)Nc1cccc(C(=O)OCC(=O)c2ccccc2Cl)c1,-0.6%
22,c1ccc(Nc2nc(NCc3ccco3)c3ccccc3n2)cc1,73.7% (active)
